# Data as given in PubChem BioAssay.
# Records with an inconclusive call do not appear. For some assays here: Results with a measured potency or affinity are listed apart. The source made the active and inactive calls. Unless noted, how the calls were made is not given here.
# Legend:
# [1] = antimalarial activity against Dd2 strain (AID 2302;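 active means growth inhibition above 50% at the single 2 µM test dose, taken to imply half-maximal potency below 2 µM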;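 further: 0% = DMSO untreated growth and 100% = chloroquine plus artemisinin killed control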); conditions: P. falciparum Dd2 in RBCs, LDH growth readout, 72 h; at 2 µM; stronger effect = higher value
# [2] = human hepatoma cell viability loss – ATP luminescence, cytotoxicity control for P. falciparum antimalarial project, primary screen (AID 2303;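 active means inhibition above 50%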;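 further: 0% = DMSO wells and 100% = digitonin-killed cells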); conditions: HepG2 viability, 24-48 h, at 10 µM, stronger effect = higher value
# [3] = target: L-lactate dehydrogenase (Plasmodium falciparum (isolate CDC / Honduras)) (UniProt Q27743); assay: PfLDH activity inhibition – cell lysate, 3D7 strain, counter-screen for P. falciparum growth inhibition project (AID 2304);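 further: 0% = vehicle and 100% = reference inhibitor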; conditions: P. falciparum 3D7 crude extract, LDH APAD/NBT absorbance; at 2 µM; stronger effect = higher value
# [4] = inhibition of 3D7 malaria parasite growth – strain 3D7 (AID 2306);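 further: 0% = DMSO wells and 100% = chloroquine plus artemisinin control wells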; conditions: P. falciparum 3D7 erythrocytic growth, LDH absorbance, 72 h; at 2 µM; stronger effect = higher value
# [5] = target: Plasmodium falciparum protein kinase 6 (PK6, PF3D7_1337100) (UniProt Q8IDW1); assay: PfPK6 kinase inhibitors, biochemical, TCAMS library (AID 1159586); conditions: recombinant PfPK6, Kinase-Glo ATP depletion luminescence
# [6] = target: Protein kinase 7 (PK7), Plasmodium falciparum 3D7 (PF3D7_0213400) (UniProt Q7YTF7); assay: inhibition of Plasmodium PK7 catalytic activity – biochemical, TCAMS antimalarial set, Kinase-Glo luminescence (AID 1159587); conditions: recombinant PfPK7, Kinase-Glo ATP depletion luminescence
# [7] = target: Calcium-dependent protein kinase 4 (Plasmodium falciparum (isolate 3D7)) (UniProt Q8IBS5); assay: PfCDPK4 kinase inhibitors, biochemical, TCAMS library (AID 1159588; cut-off not given, nearly all actives have IC50 up to about 0.91 µM); conditions: recombinant PfCDPK4, Kinase-Glo ATP depletion luminescence
# [8] = tested on: Aerobactin synthetase IucA (Klebsiella pneumoniae); assay: inhibition of K. pneumoniae IucA enzyme – biochemical, Tocris library, absorbance (AID 1345561); conditions: purified IucA enzyme assay, absorbance (OD) read-out; stronger effect = lower value;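 tested at 8 µM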;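 further: 100% = enzyme without compound and 0% = no enzyme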
# [9] = viability loss in pontine glioma line – cell-based, SU-DIPG-XVII, MIPE5.0, CellTiter-Glo, qHTS, dose response (AID 1347060; cut-off not given, nearly all actives have AC50 up to about 26 µM;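 further: cells exposed to compound for 48 hours before viability readout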); conditions: CellTiter-Glo ATP luminescence
# [10] = viability loss in pontine glioma line – cell-based, SU-DIPG-XIII, MIPE4.0, CellTiter-Glo, qHTS, dose response (AID 1347061; cut-off not given, nearly all actives have AC50 up to about 37 µM;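 further: cells exposed to compound for 48 hours before readout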); conditions: CellTiter-Glo ATP luminescence
# [11] = viability loss in pontine glioma line – cell-based, JHH-DIPG-1, MIPE4.0, CellTiter-Glo, qHTS, dose response (AID 1347062; cut-off not given, nearly all actives have AC50 up to about 27 µM;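 further: cells exposed to compound for two days before readout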); conditions: JHH-DIPG-1 viability, CellTiter-Glo ATP luminescence
# [12] = viability loss in pontine glioma line – cell-based, SU-DIPG-IV, MIPE4.0, CellTiter-Glo, qHTS, dose response (AID 1347063; cut-off not given, nearly all actives have AC50 up to about 30 µM;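 further: compound exposure lasted 48 hours before the viability readout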); conditions: CellTiter-Glo ATP luminescence
# [13] = viability loss in pontine glioma line – cell-based, SU-DIPG-XIII, MIPE5.0, CellTiter-Glo, qHTS, dose response (AID 1347064; cut-off not given, nearly all actives have AC50 up to about 23 µM;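 further: cells exposed to compound for 48 hours before the viability read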); conditions: CellTiter-Glo ATP luminescence
# [14] = viability loss in pontine glioma line – cell-based, SU-DIPG-XXV, MIPE5.0, CellTiter-Glo, qHTS, dose response (AID 1347065; cut-off not given, nearly all actives have AC50 up to about 26 µM;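 further: cells exposed to compound for 48 hours before ATP readout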); conditions: CellTiter-Glo ATP luminescence
# [15] = growth inhibition of DIPG cells – cell-based, MIPE4.0 library, CellTiter-Glo luminescence, qHTS (AID 1347066; cut-off not given, nearly all actives have AC50 up to about 30 µM;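 further: cells exposed to compound for 48 hours before readout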); conditions: SU-DIPG-VI viability, CellTiter-Glo ATP luminescence
# [16] = JHH-DIPG-1 glioma cell viability, MIPE5.0 library, CellTiter-Glo luminescence, qHTS (AID 1347067; cut-off not given, nearly all actives have AC50 up to about 26 µM;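 further: cells exposed to compound for 48 hours before readout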); conditions: JHH-DIPG-1 glioma viability, CellTiter-Glo ATP luminescence
# [17] = growth inhibition of DIPG cells – cell-based, MIPE5.0 library, qHTS (AID 1347068; cut-off not given, nearly all actives have IC50 up to about 30 µM); conditions: SU-DIPG-XXV viability
# [18] = viability loss with induced miR-34 in A549 – imaging, A549 dox-inducible miR-34, nuclei and caspase counts, primary screen (AID 1347080;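 active means compounds whose cell count with miR-34 switched on is under 0.7 times the count with it off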); conditions: A549 miR-34 inducible, Hoechst nuclei count, 48 h
# [19] = compounds altering HSF1 focus formation in cells – imaging, Selleck Cancer Library (AID 1347162; in the data active means plate-normalised HSF1 focus index below about 0.46); conditions: human cells, HSF1 nuclear foci imaging, at 10 µM; SSMD: measured here: HSF1 foci SSMD mean; cell count: measured here: cell number; plate-normalised HSF1 focus index: stronger effect = lower value
# [20] = galactose survival enhancers in mitochondrial complex I cybrids – cell-based, galactose medium, ATP luminescence, primary screen (AID 1645843;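 active means z-score of at least 1.8 in each of two replicates, scored against plate mean and spread of sample wells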;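 further: positive z means more ATP and so rescue of galactose-driven cybrid death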); conditions: complex I mutant cybrid cells, 72 h, stronger effect = higher value
# Calcium-dependent protein kinase 4 (Plasmodium falciparum (isolate 3D7)), sequence (Q8IBS5 whole entry, looked up): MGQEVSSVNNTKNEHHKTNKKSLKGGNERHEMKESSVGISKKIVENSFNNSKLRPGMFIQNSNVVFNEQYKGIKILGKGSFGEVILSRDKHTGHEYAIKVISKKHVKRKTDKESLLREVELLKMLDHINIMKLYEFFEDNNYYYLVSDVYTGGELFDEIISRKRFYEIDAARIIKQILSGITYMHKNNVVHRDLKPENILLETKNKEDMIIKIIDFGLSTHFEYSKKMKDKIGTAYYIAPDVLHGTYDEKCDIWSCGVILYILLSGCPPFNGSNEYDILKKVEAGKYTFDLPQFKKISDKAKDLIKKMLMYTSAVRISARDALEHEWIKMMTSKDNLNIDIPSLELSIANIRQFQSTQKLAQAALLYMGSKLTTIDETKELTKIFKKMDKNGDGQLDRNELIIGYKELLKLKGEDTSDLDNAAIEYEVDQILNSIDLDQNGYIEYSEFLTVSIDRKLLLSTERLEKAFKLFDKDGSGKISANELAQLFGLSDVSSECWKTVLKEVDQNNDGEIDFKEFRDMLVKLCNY
# Plasmodium falciparum protein kinase 6 (PK6, PF3D7_1337100), sequence (Q8IDW1 1-305): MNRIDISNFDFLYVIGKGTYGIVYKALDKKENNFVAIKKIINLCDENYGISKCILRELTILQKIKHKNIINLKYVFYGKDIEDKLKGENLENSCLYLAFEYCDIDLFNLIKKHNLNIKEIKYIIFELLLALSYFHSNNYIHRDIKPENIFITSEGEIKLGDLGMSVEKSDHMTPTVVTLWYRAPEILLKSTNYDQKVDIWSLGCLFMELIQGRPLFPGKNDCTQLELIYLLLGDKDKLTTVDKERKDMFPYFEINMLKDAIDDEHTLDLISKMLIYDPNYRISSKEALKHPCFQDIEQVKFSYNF
# L-lactate dehydrogenase (Plasmodium falciparum (isolate CDC / Honduras)), sequence (Q27743 whole entry, looked up): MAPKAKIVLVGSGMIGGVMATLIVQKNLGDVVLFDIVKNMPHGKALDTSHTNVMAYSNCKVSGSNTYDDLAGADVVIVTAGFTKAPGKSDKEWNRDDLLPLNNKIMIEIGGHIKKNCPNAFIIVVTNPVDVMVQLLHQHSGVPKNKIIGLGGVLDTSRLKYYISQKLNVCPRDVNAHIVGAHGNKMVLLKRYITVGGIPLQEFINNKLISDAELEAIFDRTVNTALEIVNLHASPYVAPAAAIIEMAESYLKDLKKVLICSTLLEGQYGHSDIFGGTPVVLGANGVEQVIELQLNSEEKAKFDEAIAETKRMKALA
# Protein kinase 7 (PK7), Plasmodium falciparum 3D7 (PF3D7_0213400), sequence (Q7YTF7 1-343): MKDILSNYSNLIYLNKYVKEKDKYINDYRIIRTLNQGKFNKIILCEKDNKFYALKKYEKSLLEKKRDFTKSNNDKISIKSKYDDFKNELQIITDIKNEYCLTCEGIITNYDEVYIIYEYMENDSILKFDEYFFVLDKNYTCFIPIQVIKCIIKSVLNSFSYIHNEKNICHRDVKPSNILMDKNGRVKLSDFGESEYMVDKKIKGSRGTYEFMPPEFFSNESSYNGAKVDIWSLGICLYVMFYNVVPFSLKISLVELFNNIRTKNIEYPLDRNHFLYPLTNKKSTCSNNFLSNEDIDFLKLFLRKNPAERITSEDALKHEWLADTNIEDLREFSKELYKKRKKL
smiles,measurement,setting,value
Oc1cc(Nc2ccnc3cc(I)ccc23)c(F)cc1Cl,growth inhibition,[1],77% (active)
same,inhibition,[2],-3% (inactive)
same,inhibition,[3],-3% (inactive)
same,growth inhibition,[4],92% (active)
same,outcome,[5],inactive
same,outcome,[6],inactive
same,outcome,[7],inactive
Cc1ccc(Nc2nc3cc(N(C)c4ccnc(Nc5cccc(CCS(C)(=O)=O)c5)n4)ccc3n2C)cc1,growth inhibition,[1],73% (active)
same,inhibition,[2],78% (active)
same,inhibition,[3],4% (inactive)
same,growth inhibition,[4],99% (active)
same,outcome,[5],inactive
same,outcome,[6],inactive
same,outcome,[7],inactive
c1ccc(Oc2ccc(Nc3ccnc(Nc4ccc(OCCN5CCCCC5)cc4)n3)cc2)cc1,growth inhibition,[1],66% (active)
same,inhibition,[2],23% (inactive)
same,inhibition,[3],-2% (inactive)
same,growth inhibition,[4],97% (active)
same,outcome,[5],inactive
same,outcome,[6],inactive
same,outcome,[7],inactive
Nc1ncc(-c2cn[nH]c2)cc1-c1nc2ccc(Cl)cc2[nH]1,growth inhibition,[1],100% (active)
same,inhibition,[2],46% (inactive)
same,inhibition,[3],-5% (inactive)
same,growth inhibition,[4],101% (active)
same,outcome,[5],inactive
same,outcome,[6],inactive
same,outcome,[7],inactive
O=C(Nc1cccc(-c2nn3ncccc3c2-c2ccnc(Nc3cccc(-c4cnco4)c3)n2)c1)c1c(F)cccc1F,growth inhibition,[1],98% (active)
same,inhibition,[2],96% (active)
same,inhibition,[3],2% (inactive)
same,growth inhibition,[4],97% (active)
same,outcome,[5],inactive
same,outcome,[6],inactive
O=C(Nc1c(F)cccc1F)c1cccc(-c2nn3ccccc3c2-c2ccnc(Nc3cccc(-c4cnco4)c3)n2)c1,growth inhibition,[1],94% (active)
same,inhibition,[2],96% (active)
same,inhibition,[3],-6% (inactive)
same,growth inhibition,[4],95% (active)
same,outcome,[5],inactive
same,outcome,[6],inactive
O=C(NCCN1CCC(c2ccncc2)CC1)c1cccc(Nc2nccc(Nc3ccc(Oc4ccccc4)cc3)n2)c1,growth inhibition,[1],91% (active)
same,inhibition,[2],60% (active)
same,inhibition,[3],-3% (inactive)
same,growth inhibition,[4],101% (active)
same,outcome,[5],inactive
same,outcome,[6],inactive
same,outcome,[7],inactive
CN(C)CCN(C)Cc1ccc(-c2ccc3c(Nc4ccc(Oc5ccccc5)cc4)ccnc3c2)o1,growth inhibition,[1],100% (active)
same,inhibition,[2],5% (inactive)
same,inhibition,[3],-4% (inactive)
same,growth inhibition,[4],100% (active)
same,outcome,[5],inactive
same,outcome,[6],inactive
same,outcome,[7],inactive
CCn1c(-c2nonc2N)nc2c(-c3ccccc3)ncc(OCCCCNCCc3ncc[nH]3)c21,growth inhibition,[1],42% (inactive)
same,inhibition,[2],34% (inactive)
same,inhibition,[3],-1% (inactive)
same,growth inhibition,[4],92% (active)
same,outcome,[5],inactive
same,outcome,[6],inactive
O=C(Nc1cccc(-c2nn3ccccc3c2-c2ccnc(Nc3cccc(-c4cnco4)c3)n2)c1)C1CCCCC1,growth inhibition,[1],99% (active)
same,inhibition,[2],71% (active)
same,inhibition,[3],-4% (inactive)
same,growth inhibition,[4],95% (active)
same,outcome,[5],inactive
same,outcome,[6],inactive
CN1CCN(CCCNCc2ccc(Nc3nccc(Nc4ccc(Oc5ccccc5)cc4)n3)cc2)CC1,growth inhibition,[1],9% (inactive)
same,inhibition,[2],17% (inactive)
same,inhibition,[3],0% (inactive)
same,growth inhibition,[4],100% (active)
same,outcome,[5],inactive
same,outcome,[6],inactive
same,outcome,[7],inactive
Clc1ccc(-c2cnc3ccc(NCCc4cccnc4)nn23)cc1,growth inhibition,[1],32% (inactive)
same,inhibition,[2],34% (inactive)
same,inhibition,[3],-4% (inactive)
same,growth inhibition,[4],97% (active)
same,outcome,[5],inactive
same,outcome,[6],inactive
same,outcome,[7],inactive
NC(=O)c1ccccc1Nc1nc(Nc2ccn[nH]2)ncc1Cl,growth inhibition,[1],93% (active)
same,inhibition,[2],67% (active)
same,inhibition,[3],-4% (inactive)
same,growth inhibition,[4],96% (active)
same,outcome,[5],inactive
same,outcome,[6],inactive
same,outcome,[7],inactive
CN(C)CCN(C)Cc1nc(-c2ccc3c(Nc4ccc(Oc5ccccc5)cc4)ccnc3c2)cs1,growth inhibition,[1],100% (active)
same,inhibition,[2],27% (inactive)
same,inhibition,[3],-3% (inactive)
same,growth inhibition,[4],100% (active)
same,outcome,[5],inactive
same,outcome,[6],inactive
same,outcome,[7],inactive
CN(C)CCNCc1cccc(-c2ccc3c(Nc4ccc(Oc5ccccn5)cc4)ccnc3c2)c1,growth inhibition,[1],100% (active)
same,inhibition,[2],27% (inactive)
same,inhibition,[3],2% (inactive)
same,growth inhibition,[4],99% (active)
same,outcome,[5],inactive
same,outcome,[6],inactive
same,outcome,[7],inactive
CC(C)(CNC(=O)[C@H]1CCCN1)c1nc(-c2ccc(Cl)c(O)c2)c(-c2ccncc2)[nH]1,growth inhibition,[1],95% (active)
same,inhibition,[2],-11% (inactive)
same,inhibition,[3],-1% (inactive)
same,growth inhibition,[4],86% (active)
same,outcome,[5],inactive
same,outcome,[6],inactive
same,outcome,[7],inactive
CCn1c(-c2nonc2N)nc2c(-c3cccc(NC(=O)Nc4ccccc4OC)c3)ncc(OCCCN)c21,growth inhibition,[1],58% (active)
same,inhibition,[2],84% (active)
same,inhibition,[3],-2% (inactive)
same,growth inhibition,[4],92% (active)
same,outcome,[5],inactive
same,outcome,[6],inactive
CC(C)(CNCCOc1ccc(Cl)cc1)c1nc(-c2ccc(Cl)c(O)c2)c(-c2ccnc(N)n2)[nH]1,growth inhibition,[1],19% (inactive)
same,inhibition,[2],45% (inactive)
same,inhibition,[3],-6% (inactive)
same,growth inhibition,[4],97% (active)
same,outcome,[5],inactive
same,outcome,[6],inactive
same,outcome,[7],inactive
Cc1ccc(Nc2nccc(Nc3ccc4c(c3)nc(Nc3cc(C(C)(C)C)on3)n4C)n2)cc1S(C)(=O)=O,growth inhibition,[1],99% (active)
same,inhibition,[2],30% (inactive)
same,inhibition,[3],-5% (inactive)
same,growth inhibition,[4],100% (active)
same,outcome,[5],inactive
same,outcome,[6],inactive
same,outcome,[7],inactive
Cc1[nH]c(/C=C2\C(=O)Nc3ccc(S(=O)(=O)Cc4c(Cl)cccc4Cl)cc32)c(C)c1C(=O)N1CCC[C@@H]1CN1CCCC1,growth inhibition,[1],92% (active)
same,inhibition,[2],33% (inactive)
same,inhibition,[3],-1% (inactive)
same,growth inhibition,[4],85% (active)
same,outcome,[5],inactive
same,outcome,[6],inactive
same,remaining activity,[8],123% (inactive)
same,AC50,[9],9.34 µM (active)
same,outcome,[10],inactive
same,AC50,[11],26.4 µM (active)
same,AC50,[12],23.5 µM (active)
same,AC50,[13],9.34 µM (active)
same,AC50,[14],8.33 µM (active)
same,AC50,[15],8.33 µM (active)
same,AC50,[16],5.9 µM (active)
same,outcome,[17],inactive
same,fold change,"[18]; stronger effect = lower value, cell number ratio, induced over uninduced",1.1 (inactive)
same,fold change,[18]; measured here: relative caspase fold change +Dox/-Dox,1.29
same,cell count,"[18]; measured here: total cells with miR-34 induction, stronger effect = lower value",5950
same,cell count,[18]; measured here: total cells without miR-34 induction,5410
same,SSMD,[19],0.661
same,cell count,[19],7510
same,plate-normalised HSF1 focus index,[19],1.05 (inactive)
same,z-score,[20],-0.7 (inactive)
